The supplement of paper PMC9694430

tested on: LOC_OS01G14860-cb001; experiment: thermal shift delta Tm vs DMSO control; higher = stronger stabilization (binding); settings: 12.5 µM; protein concentration 2 µM
Method in brief: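 Rice kinase domain constructs, made in E. coli and purified, were placed in 96-well plates at 2 μM in 19.5 μl of 100 mM potassium phosphate pH 7.5, 150 mM NaCl, 10% glycerol and 5 × SYPRO Orange, with compound in DMSO. A temperature ramp from 25°C to 95°C at 0.05°C/s was used for differential scanning fluorimetry. The melting temperature shift is a triplicate mean compared with DMSO-only protein, derived from Boltzmann fits.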
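Note: purified Escherichia coli-expressed rice kinase domain construct.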

Row | Structure (SMILES) | thermal shift delta Tm
1 | CCOc1cc2ncc(C#N)c(Nc3ccc(OCc4ccccn4)c(Cl)c3)c2cc1NC(=O)/C=C/CN(C)C [Neratinib (HKI-272)] | 6.67 °C
2 | COc1cc2nccc(Oc3ccc(NC(=O)Nc4cc(C)on4)c(Cl)c3)c2cc1OC [Tivozanib (AV-951)] | 0.65 °C
3 | O=C1NC(=O)C(c2ccccc2[N+](=O)[O-])=C1Nc1ccc(O)c(Cl)c1 | 0.92 °C
4 | Cc1c(C(=O)N2CCOc3ccc(-c4ccc(N)nc4)cc3C2)ccc(S(C)(=O)=O)c1F | 0.22 °C
5 | Cn1nccc1Nc1nccc(-c2ccn([C@H](CO)c3ccc(Cl)c(F)c3)c(=O)c2)n1 | 5 °C
6 | COc1cc2c(N3CCN(C(=O)Nc4ccc(OC(C)C)cc4)CC3)ncnc2cc1OCCCN1CCCCC1 [Tandutinib (MLN518)] | 0.05 °C
7 | C[C@@H]1COCCN1c1cc(=O)n2c(n1)N(Cc1cncc(Cl)c1)[C@H](C(F)(F)F)CC2 | 0.32 °C
8 | COc1ccc(F)c(F)c1C(=O)c1cnc(NC2CCN(S(C)(=O)=O)CC2)nc1N | 2.35 °C
9 | O=C(NCc1ccccc1)c1csc(Nc2ccncn2)n1 [Thiazovivin] | 3.98 °C
10 | CCN(CC)CCCCNc1ncc2cc(-c3cc(OC)cc(OC)c3)c(NC(=O)NC(C)(C)C)nc2n1 | 0.28 °C
11 | O=c1cc(N2CCOCC2)oc2c(-c3ccc4c(c3)OCCO4)csc12 | 2.26 °C
12 | Nc1ccc(C(=O)Nc2cccc(-c3nc(N4CCOCC4)c4oc5ncccc5c4n3)c2)cn1 | 0.58 °C
13 | O=C(NC[C@H](O)CO)c1ccncc1Nc1ccc(I)cc1F | 0.16 °C
14 | CCOc1cc2ncc(C#N)c(Nc3ccc(F)c(Cl)c3)c2cc1NC(=O)/C=C/CN(C)C [Pelitinib (EKB-569)] | 4.99 °C
